Results as given in PubChem BioAssay (NCI).
About 79,000 compounds went through this panel and 15% of them were active in at least one assay; those are over-represented in the sample as a whole. Active and inactive are the calls of the source. Rule as the data show it: active = growth inhibition above about 70%; inactive = the rest.

Key:
[1] = NCI Yeast Anticancer Drug Screen. Data for the rad50 strain (AID 155);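 also: 0% = growth of vehicle-only cultures of the same strain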; settings: S. cerevisiae rad50 strain growth inhibition, stronger effect = higher value
Method in brief: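 Vehicle-treated cultures provide the reference for the growth inhibition reported for compound-exposed, repair-deficient yeast.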

[2] = NCI Yeast Anticancer Drug Screen. Data for the mec2-1 strain (AID 157); settings: S. cerevisiae mec2-1 strain, stronger effect = higher value
Method in brief: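 Mutant yeast (mec2-1) grown with compound; growth inhibition relative to vehicle control reported.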

[3] = NCI Yeast Anticancer Drug Screen. Data for the sgs1 mgt1 strain (AID 161);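 also: 0% = growth of cultures given vehicle only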; settings: S. cerevisiae sgs1 mgt1 strain, stronger effect = higher value
Method in brief: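 Percent growth inhibition was derived by comparing compound-exposed mutant yeast with vehicle-exposed cultures. The strain carries alterations in DNA damage repair.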

[4] = NCI Yeast Anticancer Drug Screen. Data for the cln2 rad14 strain (AID 165);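 also: 0% = growth equal to vehicle treated cultures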; settings: S. cerevisiae cln2 rad14 strain, stronger effect = higher value
Method in brief: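 Readout is yeast growth inhibition versus vehicle-treated controls, using a strain with cln2 and rad14 alterations exposed to compound.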

[5] = NCI Yeast Anticancer Drug Screen. Data for the bub3 strain (AID 167); settings: S. cerevisiae bub3 mutant strain, stronger effect = higher value
Method in brief: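 Mutant yeast screening strain plus compound; vehicle-treated cultures serve as the 0% inhibition reference.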

[6] = NCI Yeast Anticancer Drug Screen. Data for the mlh1 rad18 strain (AID 175); settings: S. cerevisiae mlh1 rad18 strain growth inhibition, stronger effect = higher value
Method in brief: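 Genetically defined yeast (DNA repair-deficient) exposed to compounds; growth inhibition determined relative to vehicle.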

[7] = at 5.0 µM (retest, dose inferred, filed as 0.5)
[8] = at 50.0 µM (retest, dose inferred, filed as 5.0)

Measured: growth inhibition

Cc1cc(N(CCCCl)CCCCl)ccc1C=Nc1cccc(Cl)c1
active: [1]; at 50.0 µM 79% | [3]; at 50.0 µM 80.7%
inactive: [1]; [7] -7% | [1]; [8] 40% | [2]; [7] -7% | [2]; [8] 12% | [2]; at 50.0 µM 32.8% | [3]; [7] -4% | [3]; [8] 65% | [4]; [7] 3% | [4]; [8] -2% | [4]; at 50.0 µM -21.6% | [5]; [7] -1% | [5]; [8] 59% | [5]; at 50.0 µM 61% | [6]; [7] -10% | [6]; [8] 23% | [6]; at 50.0 µM 68.2%

COc1cccc(/C=C2\CCCc3ccccc3C2=O)c1
inactive: [1]; [7] 1% | [1]; [8] 20% | [1]; at 50.0 µM 52.4% | [2]; [7] 7% | [2]; [8] 45% | [2]; at 50.0 µM 22.3% | [3]; [7] 14% | [3]; [8] 67% | [4]; [7] -7% | [4]; [8] 6% | [4]; at 50.0 µM 26.6% | [6]; [7] 10% | [6]; [8] 60% | [6]; at 50.0 µM 63.6%
active: [3]; at 50.0 µM 80.3% | [5]; [7] 72% | [5]; [8] 87% | [5]; at 50.0 µM 74.4%

O=S(=O)(Nc1ccc2ccc3cccc4ccc1c2c34)c1ccccc1
inactive: [1]; [7] 7% | [1]; [8] 25% | [1]; at 50.0 µM 57.6% | [2]; [7] 3% | [2]; [8] 12% | [2]; at 50.0 µM 34.9% | [3]; [7] 6% | [3]; [8] 45% | [3]; at 50.0 µM 62.2% | [4]; [7] -8% | [4]; [8] -7% | [4]; at 50.0 µM 17.6% | [5]; [7] -4% | [5]; [8] 19% | [5]; at 50.0 µM 56.9% | [6]; [7] 6% | [6]; [8] 55%
active: [6]; at 50.0 µM 71.2%

COC1CC(C)(NC(C)=O)C2OC(c3ccccc3)OCC2O1 (stereo not given)
active: [1]; at 50.0 µM 81.8% | [2]; at 50.0 µM 81.2% | [3]; at 50.0 µM 71.9% | [4]; at 50.0 µM 75.5% | [5]; at 50.0 µM 82.7% | [6]; at 50.0 µM 70.4%
inactive: [1]; [7] -5% | [1]; [8] -16% | [2]; [7] -11% | [2]; [8] -15% | [3]; [7] -7% | [3]; [8] -24% | [4]; [7] -40% | [4]; [8] 10% | [5]; [7] -21% | [5]; [8] -8% | [6]; [7] -1% | [6]; [8] -3%

CC(C)(C)c1ccc(Br)c(CCC(=O)NO)c1
active: [1]; [8] 94% | [1]; at 50.0 µM 97% | [2]; [8] 98% | [2]; at 50.0 µM 98.6% | [3]; [8] 96% | [3]; at 50.0 µM 97% | [4]; [8] 91% | [4]; at 50.0 µM 98.7% | [5]; [8] 96% | [5]; at 50.0 µM 97.7% | [6]; [8] 98% | [6]; at 50.0 µM 97.8%
inactive: [1]; [7] -2% | [2]; [7] -1% | [3]; [7] -15% | [4]; [7] -3% | [5]; [7] -1% | [6]; [7] 9%
